Test systems include SK-MEL-2 melanoma; EKVX NSCLC; SN12C renal; UO-31 renal; TK-10 renal; ACHN renal; CAKI-1 renal; A498 renal; CCRF-CEM leukemia; MOLT-4 leukemia; SR leukemia; OVCAR-8 ovarian; OVCAR-5 ovarian; OVCAR-4 ovarian; SK-OV-3 ovarian; IGROV1 ovarian; OVCAR-3 ovarian; HS 578T breast; NCI/ADR-RES ovarian; RPMI-8226 leukemia.
What all share (assay): NCI-60 one-dose screen, 48 h (100 = growth as untreated, 0 = no growth, -100 = all killed)
What all share (details): 10 µM unless noted

Each structure is given as a SMILES string. About 83,000 compounds went through this panel and 20% of them were active in at least one assay; those are over-represented in the sample as a whole.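 For each line, cells grew in 96-well plates with the test compound present at a single concentration for 48 hours.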 Values without a mark were called inactive. Active and inactive are the calls of the source. Rule for the calls: active = growth percent below 10; inactive = the rest.

`CC(C)c1ccc(-c2cnc3nonc3n2)cc1`: the growth was 76.4% in the test with SK-MEL-2 melanoma; 71.9% in the test on EKVX NSCLC; 26.2% with SN12C renal; 41.3% in the test on UO-31 renal; 47.5% in the test with TK-10 renal; 51.3% in the test with ACHN renal. Also, the growth with CAKI-1 renal was 60.7%; with A498 renal, 61.8%; in the test with CCRF-CEM leukemia, 1.81% (active); with MOLT-4 leukemia, -12.1% (active); in the test with SR leukemia, 6.91% (active); in the test with OVCAR-8 ovarian, 36.6%. Further, the growth in the test with OVCAR-5 ovarian is 37.6%; in the test on OVCAR-4 ovarian, 59.5%; with SK-OV-3 ovarian, 82.4%; with IGROV1 ovarian it was 54.4%; in the test with OVCAR-3 ovarian, 15.6%; in the test with HS 578T breast, 77.6%. For the same molecule, the growth with NCI/ADR-RES ovarian was 19.9%.

With `CC(C)(CCc1ccccn1)C(=O)CCCc1ccccn1`, the growth was 98.7% with SK-MEL-2 melanoma; 105% in the test on EKVX NSCLC; 94.8% with SN12C renal; 85.9% with UO-31 renal; 97% in the test with TK-10 renal; 97.4% in the test on ACHN renal. Besides, the growth in the test with CAKI-1 renal is 98%; in the test with A498 renal, 96.3%; with CCRF-CEM leukemia, 84.8%; with MOLT-4 leukemia, 101%; with SR leukemia, 90.9%; in the test on OVCAR-8 ovarian it was 105%. Moreover, the growth in the test with OVCAR-5 ovarian is 103%; with OVCAR-4 ovarian, 111%; in the test with SK-OV-3 ovarian, 108%; in the test with IGROV1 ovarian it was 108%; with OVCAR-3 ovarian, 110%; with HS 578T breast it was 111%. Moreover, the growth in the test with NCI/ADR-RES ovarian is 106%.

With `NS(=O)(=O)c1ccc(CCn2c(SCC(=O)N/N=C/c3ccccc3O)nc3ccccc3c2=O)cc1`, the growth is 14.2% in the test on SK-MEL-2 melanoma; 75.8% in the test on EKVX NSCLC; 51.3% with SN12C renal; 70.4% in the test on UO-31 renal; 70% in the test on TK-10 renal; 87.4% in the test with ACHN renal. Further, the growth is 60.1% in the test on CAKI-1 renal; 21.7% with A498 renal; 18.7% with CCRF-CEM leukemia; 21.4% with MOLT-4 leukemia; 19.9% in the test on SR leukemia; 32.1% with RPMI-8226 leukemia. Besides, the growth was 36.9% in the test on OVCAR-8 ovarian; 83.3% with OVCAR-4 ovarian; 59.2% in the test on SK-OV-3 ovarian; 64.4% in the test with IGROV1 ovarian; 23.8% in the test on OVCAR-3 ovarian; 37.5% with HS 578T breast. In addition, the growth with NCI/ADR-RES ovarian is 92.3%.

As for `Clc1cc(Cl)cc(-c2cnc3nonc3n2)c1`, the growth in the test with SK-MEL-2 melanoma is 98.5%; in the test with EKVX NSCLC, 102%; with SN12C renal it was 99.4%; in the test on UO-31 renal, 62.3%; in the test with TK-10 renal it was 79.9%; in the test with ACHN renal, 72.6%. Also, the growth in the test on CAKI-1 renal was 93.5%; in the test with A498 renal, 100%; with CCRF-CEM leukemia, 50.5%; in the test on MOLT-4 leukemia, 92.9%; in the test with SR leukemia, 93.2%; in the test with OVCAR-8 ovarian, 94.2%. The growth in the test with OVCAR-5 ovarian was 93.7%; in the test on OVCAR-4 ovarian it was 85.5%; with SK-OV-3 ovarian it was 96.4%; in the test with IGROV1 ovarian, 94.9%; with OVCAR-3 ovarian, 36%; in the test on HS 578T breast, 102%. For the same molecule, the growth in the test with NCI/ADR-RES ovarian is 98.9%.

With `CCCCOc1nc2ccccc2cc1/C=C/c1cc(/C=C/c2cc3ccccc3nc2OCCCC)n(-c2ccccc2)n1`, the growth was 101% with SK-MEL-2 melanoma; 105% in the test with EKVX NSCLC; 95.3% in the test with SN12C renal; 75.2% with UO-31 renal; 119% with TK-10 renal; 103% in the test on ACHN renal. Further, the growth with CAKI-1 renal was 88.3%; in the test on A498 renal it was 95.9%; in the test with CCRF-CEM leukemia it was 101%; in the test with MOLT-4 leukemia, 99%; in the test with SR leukemia, 98.7%; with OVCAR-8 ovarian, 95.9%. In addition, the growth was 102% with OVCAR-5 ovarian; 109% with OVCAR-4 ovarian; 92.6% in the test on SK-OV-3 ovarian; 97.9% in the test on IGROV1 ovarian; 107% in the test on OVCAR-3 ovarian; 87.6% in the test on HS 578T breast.

In the case of `Cc1c(C(N)=O)sc2ncn(CC(=O)NN=C3CCCCC3)c(=O)c12`, the growth with SK-MEL-2 melanoma is 5.33% (active); with EKVX NSCLC, 96.6%; with SN12C renal it was 96.3%; with UO-31 renal, 124%; in the test with TK-10 renal, 106%; with ACHN renal, 109%. The growth in the test with CAKI-1 renal was 132%; in the test on A498 renal, 111%; with CCRF-CEM leukemia it was 113%; in the test with MOLT-4 leukemia it was 109%; in the test with SR leukemia, 82.9%; in the test with OVCAR-8 ovarian, 110%. The growth in the test on OVCAR-5 ovarian was 104%; with OVCAR-4 ovarian, 110%; in the test on SK-OV-3 ovarian, 110%; with IGROV1 ovarian, 135%; in the test on OVCAR-3 ovarian, 107%; in the test on HS 578T breast, 108%. Further, the growth in the test with NCI/ADR-RES ovarian was 100%.

As to `COc1ccccc1/C=N\Nc1ccc([N+](=O)[O-])cn1`, the growth was 102% with SK-MEL-2 melanoma; 92.8% in the test on EKVX NSCLC; 109% with SN12C renal; 90.8% with UO-31 renal; 111% in the test with TK-10 renal; 109% in the test on ACHN renal. In addition, the growth in the test on CAKI-1 renal was 90.4%; in the test with A498 renal, 106%; in the test on CCRF-CEM leukemia, 106%; in the test on MOLT-4 leukemia, 103%; in the test with SR leukemia, 104%; in the test on OVCAR-8 ovarian, 106%. In addition, the growth was 108% in the test with OVCAR-5 ovarian; 115% in the test on OVCAR-4 ovarian; 108% in the test with SK-OV-3 ovarian; 102% in the test with IGROV1 ovarian; 117% in the test on OVCAR-3 ovarian; 124% with HS 578T breast. Also, the growth with NCI/ADR-RES ovarian is 107%.

With `CC(CN1CCN(CC(C)Nc2ccnc3cc(Cl)ccc23)CC1)Nc1ccnc2cc(Cl)ccc12` (stereo not given), the growth is -37.9% (active) in the test on SK-MEL-2 melanoma; 67.3% in the test with EKVX NSCLC; 57.7% with SN12C renal; -49.5% (active) in the test on UO-31 renal; -48% (active) in the test with TK-10 renal; 19.1% in the test with ACHN renal. Besides, the growth is 11.2% in the test on CAKI-1 renal; 84.7% in the test on A498 renal; 5.14% (active) in the test on CCRF-CEM leukemia; 4.88% (active) in the test with MOLT-4 leukemia; -44.1% (active) in the test on SR leukemia; -32.2% (active) in the test with RPMI-8226 leukemia. Further, the growth in the test on OVCAR-8 ovarian is 6.74% (active); with OVCAR-4 ovarian, 3.26% (active); with SK-OV-3 ovarian it was 97.2%; in the test with IGROV1 ovarian it was 28.2%; in the test on OVCAR-3 ovarian it was -7.9% (active); in the test on HS 578T breast, 9.67% (active).

(Values after PubChem BioAssay (NCI).)
